The list is not random: actives were taken first. Their share in the collection is about 7.3%.
FMDV antiviral: foot and mouth disease virus antiviral activity; FMDV antiviral cell-based qHTS; Potency, µM (titrated, usually from 57.9 µM), inactives show top-dose activity change, negative = inhibition, usual class: inhibitors; 1.2% of 410,000 active; AID 1159524; calls by dose curve; tested in HEK293T cells; note: read-out not given here; potency is the fitted concentration of half-maximal effect; nearly all actives have a fitted effect of over 45% in size
Vaccinia Venus: vaccinia inhibition (Venus reporter); Vaccinia virus Venus reporter expression, fluorescence; Potency, µM (highest dose often 36.5 µM), for inactives: top-dose activity change, negative = inhibition, actives largely listed as inhibitors; 0.46% of 330,000 active; calls by dose curve; tested in A549 cells; note: potency is the fitted concentration of half-maximal effect; nearly all actives have a fitted effect of over 30% in size
HCMV inh: inhibitors of human cytomegalovirus. HFF cells, HCMV-luciferase reporter, 72 h; stronger effect = lower value. activity change, negative = inhibition, % at 57.5 µM. 4.5% of 410,000 active. AID 1259415; in the data active = activity change below about -60%; inconclusive = no clear call, values can overlap the other calls; inactive = above about -39%
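Steps: HFFs plated, 16 h 37C; compounds added; HCMV-luciferase added to MOI 1 PFU/cell; 72 h 37C; OneGlo reagent, 5 min room temperature; luminescence read, normalized to controls.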
HCV inhibitor: blocks hepatitis C virus. Potency, µM (titrated, usually from 41.8 µM), for inactives: top-dose activity change, negative = inhibition, hits mostly inhibitors. Huh7.5.1 HCVcc-Cre infection, luciferase reporter, 44 h. 3.4% of 340,000 active; active = well fitted inhibition curve with a large enough effect; inconclusive = small, poorly fitted or top-dose-only effect, or another doubt; inactive = no such curve, though single readings can be large or run the other way; note: potency is the fitted concentration of half-maximal effect
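Antiviral activity was scored by luciferase reporter output from cells infected with HCVcc-Cre (~0.5 moi) in presence of compound, 44 h infection period, cells seeded 1,000/well 4 h prior.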
Vaccinia mCherry: vaccinia inhibition (mCherry reporter) | Potency, µM (doses to about 36.5 µM), inactives show top-dose activity change, negative = inhibition, usual class: inhibitors | 0.63% of 310,000 active | AID 720579 | Vaccinia virus mCherry reporter infection, fluorescence; calls by dose curve; tested in A549 cells; note: potency is the fitted concentration of half-maximal effect; nearly all actives have a fitted effect of over 35% in size
* hit, by the source's call; i = inactive; u = inconclusive; x = no result given; + = active, no number; ! = a repeat was not active; [ ] = dose if it differs, or a comment. % is set by controls: 0 for no effect and ±100 for the full control effect.

SMILES	FMDV antiviral	Vaccinia Venus	HCMV inh	HCV inhibitor	Vaccinia mCherry
Cc1cc(-c2ccc(C(C)C)c(S(=O)(=O)N3CCN(c4ccccn4)CC3)c2)on1	u	x	0	11µM*	x
CC(=O)Nc1cccc(NC(=O)c2cc3c(=O)n4cccc(C)c4nc3n2C)c1	9%	-8%	u	x	-5%
O=C(Nc1nc2cc3c(cc2s1)OCO3)C1CCCCC1	0%	x	76	u	x
N#CC1=C2N=C(N)c3ccccc3N2C2=C(C(=O)CCC2)C1c1ccc(Cl)cc1 (configuration not stated)	-22%	-15%	-91*	u	-17%
Cc1nn(-c2ccc([N+](=O)[O-])cc2)c2c1C(c1ccc(OC(F)F)cc1)N1C(=N2)C(=O)Nc2ccccc21 (configuration not stated)	-16%	-8%	-15	2µM*	-17%
CCCC[C@@H](CNC)NC[C@H](NCCCCC1CCCCC1)C(C)C	-8%	u	-99*	-55%	-25%
O=C(COc1ccccc1)c1cn(Cc2ccccc2)c2ccccc12	-14%	-16%	-63*	-11%	i
Cc1ccc(OCC(=O)Nc2ccc(OCc3cc(=O)n4ccsc4n3)cc2)cc1C	-1%	-6%	-6	x	-1%
O=C(NCc1c(-n2cccc2)sc2c1CCCC2)Nc1cccc(C(F)(F)F)c1	u	u	-73*	x	u
O=C(Nc1ccnn1C1CCN(C2CCCCC2)CC1)c1ccccc1	-27%	x	0	4%	x
O=C(Nc1cccc(F)c1)C1CCN(S(=O)(=O)c2ccc3[nH]c4c(c3c2)CCCCC4)CC1	0%	u	+	x	-24%
Cc1ccccc1NS(=O)(=O)c1cc(C(=O)Nc2cccc([N+](=O)[O-])c2)ccc1C	-71%	11µM*	-95*	u	u
CCn1c2ccccc2c2cc(N)ccc21	-17%	-13%	-34	-21%	x
CCOc1ccc(NC(=O)c2ccc3c(=O)n(-c4ccc(OC)cc4OC)c(=S)[nH]c3c2)cc1	x	x	-82*	x	x
Nc1[nH]c(C(=O)c2ccccc2)c(-c2ccccc2C(F)(F)F)c1C(=O)NCCc1c[nH]c2ccccc12	4%	u	-61*	x	u
COc1ccc(-c2nc(C)c(CCNC(=O)C(=O)Nc3cccc(F)c3)s2)cc1OC	-7%	-15%	4	x	-18%
CCn1c(SCC(=O)N2CCN(c3ccccc3)CC2)nnc1-c1cc2cc(Cl)ccc2o1	1%	-15%	-80*	u	-7%
COc1cc(/C=C(\C#N)c2nc3ccccc3s2)cc([N+](=O)[O-])c1O	-20%	-2%	-62*	1%	-10%
O=C(Oc1ccc2ccccc2c1Br)N1CCCCCC1	0%	x	-82*	-3%	x
S=C(Nc1ccccc1)Nc1cccc(Br)c1	35%	x	-33	-5%	x
COCCNc1ccnc(-c2ccccc2C(F)(F)F)n1	5%	x	x	x	x
CSc1nc(N)nc2c1ncn2CC(=O)NCC(c1ccccc1)c1ccccc1	u	-1%	-19	u	-23%
COc1cccc(-c2cccc3c2NC(=O)C3(C)Cc2ccccc2F)c1 (configuration not stated)	-10%	-4%	24	x	53%
CCOC(=O)C1CCN(Cc2ccccc2C(F)(F)F)CC1	-17%	x	8	8%	x
CC(C)COc1ccc(C(=O)NC(CC(C)C)C(=O)O)cc1 (configuration not stated)	16%	1%	-6	24%	-8%
SMILES	FMDV antiviral	Vaccinia Venus	HCMV inh	HCV inhibitor	Vaccinia mCherry
CCOC(=O)CCc1c(C)c2cc3c(c(C)c2oc1=O)OCN(CCc1ccccc1OC)C3	-18%	-12%	-6	x	-3%
COc1ccc(N2CCN(S(=O)(=O)c3ccc4c(c3)CC(C)N4C(C)=O)CC2)cc1 (configuration not stated)	u	-15%[7.34 µM]	-72*	x	-7%[7.34 µM]
COc1cc(C(=O)N/N=C/c2sccc2C)cc(OC)c1OC	12%	-26%	-87*	u	u
Cc1cc(C(=O)O/N=C(\N)c2ccc(C(C)(C)C)cc2)no1	27%	x	-69*	-26%	x
COC(=O)[C@@H]1CCCN1Cc1ccc2c(c1)CN(Cc1ccc3c(c1)CCO3)CCO2	-7%	0%	x	x	-6%
O=C1/C(=C\c2ccco2)SC(=S)N1Cc1ccccc1	-17%	-1%	-19	u	i
Cc1ccc(NC(=O)CN2C(=O)CC(c3ccco3)Sc3ccccc32)cc1Cl (configuration not stated)	-8%	-9%	-30	x	-3%
Cc1cc2ccccc2cn1	x	-5%	x	x	-10%
Cc1ccc(-n2c(C)cc(/C=c3/sc4nc5ccccc5n4c3=O)c2C)cc1	1µM*	2%	x	-2%	x
O=C(NC1CC1)c1ccc2c(c1)N(Cc1ccc(Cl)cc1)CCS2	-28%	x	u	22µM*	x
Cc1cccc(NC(=O)/C(C#N)=C/c2cn(CC(=O)NCc3ccco3)c3ccccc23)c1C	0%	-28%	-82*	-2%	-18%
Brc1ccc(Nc2nc(-c3cccnc3)cs2)cc1	11%	-7%	43	u	-2%
COc1ccc(OC)c(S(=O)(=O)N(C)CC(=O)N2CCN(c3ccc(F)cc3)CC2)c1	x	-4%	48	13%	u
COc1cccc(Nc2sc(C(=O)c3ccc(F)cc3)c(N)c2C(=O)NCc2ccc(C)cc2)c1	14µM*	-21%[7.34 µM]	-62*	x	-3%[7.34 µM]
O=C(CSc1ncnc2c1cnn2-c1ccccc1)NC1CCCC1	-9%	-11%	-39	10µM*	i
CC1CCC(C(C)C)C(OC(=O)COC(=O)c2cccn2C)C1 (configuration not stated)	u	-12%	u	-10%	i
C[C@H]1[C@@H](NC(=O)Nc2ccc(C(F)(F)F)cc2)CC[C@@]23CCCN2C(=O)CCC[C@@H]13	x	x	-27	x	x
COc1ccc(C(C[N+](=O)[O-])c2c(C)[nH]n(-c3ccccc3)c2=O)cc1 (configuration not stated)	-1%	3%	-103*	-9%	2%
Cn1c(-c2ccc(C#N)cc2)c(C#Cc2ccccc2)c2ccccc21	24%	-8%	32	22µM*	i
COc1ccc(-c2onc(C)c2C)cc1S(=O)(=O)N1CCN(c2ccc(Cl)cc2)CC1	0%	-5%	u	x	-12%
O/N=C/c1ccc2ccccc2n1	0%	1%[7.34 µM]	97	23%	i[7.34 µM]
CC1(C)CC(=O)C2=C(C1)N1C(=C(C#N)C2c2ccc(Cl)cc2)N=C(N)c2ccccc21 (configuration not stated)	u	-27%	-93*	8.9µM*	u
CCN1CCN(c2ncc3c(n2)CCN(Cc2sccc2C)C3)CC1	-2%	-16%	-9	x	-17%

Screens as filed in PubChem.
